# Article PMC7862700, “An all-to-all approach to the identification of sequence-specific readers for epigenetic DNA modifications on cytosine”
# Tests used:
# Test in all cases: DAPPL (digital affinity profiling via proximity ligation, sequencing); 10 mM Tris-HCl pH 7.5, 50 mM NaCl, 1 mM DTT, 4% glycerol, room temperature, 30 min; GST-TFs on glutathione beads, 16-mer random dsDNA library, 0.1% formaldehyde crosslink after washing; high values mean tight binding
# FEV = biological target: T1, FEV (Homo sapiens, UniProt Q99581 1-238); details: protein: recombinant; tags: N-terminal GST; dsDNA, one strand shown
# T1 sequence: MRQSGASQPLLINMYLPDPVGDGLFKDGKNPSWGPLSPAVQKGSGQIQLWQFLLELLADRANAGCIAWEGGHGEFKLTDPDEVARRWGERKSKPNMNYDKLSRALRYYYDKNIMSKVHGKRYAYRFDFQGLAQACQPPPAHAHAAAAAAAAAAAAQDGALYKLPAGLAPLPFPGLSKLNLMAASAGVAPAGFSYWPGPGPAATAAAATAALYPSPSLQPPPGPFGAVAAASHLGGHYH
# Summary of the method: (§1)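 Binding signal is each hexamer's read frequency for a factor divided by its frequency in the tag-only sample. The factors were GST-fused human transcription factors from yeast, captured on glutathione beads, DNA-barcoded and pooled with that sample. Pools were incubated with 200 nmole of a random double-stranded 16-mer DNA library in Tris/NaCl/DTT/glycerol buffer at room temperature for 30 min, then washed, crosslinked with 0.1% formaldehyde, proximity-ligated with BsaI/T4 ligase (1 h, 37 °C), PCR-amplified and sequenced on an Illumina NextSeq500.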
# ETV5 = ETV5 (Homo sapiens, UniProt P41161 1-510); details: protein: recombinant; tags: N-terminal GST; dsDNA, one strand shown
# Summary of the method: as §1
# HSF1 = HSF1 (Homo sapiens, UniProt Q00613 1-529); details: protein: recombinant; tags: N-terminal GST; chain copies: 3; dsDNA, one strand shown
# Summary of the method: as §1
# SPIC = biological target: T2, SPIC (Homo sapiens, UniProt Q8N5J4 1-248); details: protein: recombinant; tags: N-terminal GST; dsDNA, one strand shown
# T2 sequence: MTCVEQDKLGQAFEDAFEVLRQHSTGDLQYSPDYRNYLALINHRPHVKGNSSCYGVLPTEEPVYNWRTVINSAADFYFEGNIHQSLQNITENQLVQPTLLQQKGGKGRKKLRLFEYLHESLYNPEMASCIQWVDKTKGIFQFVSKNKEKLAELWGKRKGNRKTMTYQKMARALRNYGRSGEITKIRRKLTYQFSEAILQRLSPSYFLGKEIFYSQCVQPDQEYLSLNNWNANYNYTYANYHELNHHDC
# Summary of the method: as §1
# ELF4 = ELF4 (Homo sapiens, UniProt Q99607 1-663); details: protein: recombinant; tags: N-terminal GST; dsDNA, one strand shown
# Summary of the method: as §1
# ELK4 = biological target: T3, ELK4 (Homo sapiens, UniProt P28324-2 1-405); details: protein: recombinant; tags: N-terminal GST; dsDNA, one strand shown
# T3 sequence: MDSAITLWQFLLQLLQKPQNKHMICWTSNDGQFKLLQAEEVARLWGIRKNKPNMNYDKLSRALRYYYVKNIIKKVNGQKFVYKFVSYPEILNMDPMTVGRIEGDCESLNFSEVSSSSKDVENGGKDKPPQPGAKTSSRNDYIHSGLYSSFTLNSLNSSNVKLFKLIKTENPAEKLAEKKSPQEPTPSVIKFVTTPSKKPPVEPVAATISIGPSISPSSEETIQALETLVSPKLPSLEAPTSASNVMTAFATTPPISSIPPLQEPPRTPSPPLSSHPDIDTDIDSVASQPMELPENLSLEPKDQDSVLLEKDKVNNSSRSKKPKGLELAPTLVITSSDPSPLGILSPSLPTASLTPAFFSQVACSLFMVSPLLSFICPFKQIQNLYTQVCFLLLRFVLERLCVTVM
# Summary of the method: as §1
# ETV2 = biological target: T4, ETV2 (Homo sapiens, UniProt O00321 1-342); details: protein: recombinant; tags: N-terminal GST; dsDNA, one strand shown
# T4 sequence: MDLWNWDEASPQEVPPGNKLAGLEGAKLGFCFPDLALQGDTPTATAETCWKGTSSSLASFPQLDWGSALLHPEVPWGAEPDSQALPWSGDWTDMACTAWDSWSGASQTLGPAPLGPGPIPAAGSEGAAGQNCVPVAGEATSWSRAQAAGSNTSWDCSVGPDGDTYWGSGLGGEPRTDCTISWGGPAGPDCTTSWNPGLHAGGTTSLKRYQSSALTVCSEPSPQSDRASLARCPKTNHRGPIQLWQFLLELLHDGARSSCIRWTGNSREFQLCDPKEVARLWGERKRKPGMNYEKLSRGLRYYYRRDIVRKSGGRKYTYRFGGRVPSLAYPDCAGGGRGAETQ
# Summary of the method: as §1
# ELF3 = biological target: T5, ELF3 (Homo sapiens, UniProt P78545 1-371); details: protein: recombinant; tags: N-terminal GST; dsDNA, one strand shown
# T5 sequence: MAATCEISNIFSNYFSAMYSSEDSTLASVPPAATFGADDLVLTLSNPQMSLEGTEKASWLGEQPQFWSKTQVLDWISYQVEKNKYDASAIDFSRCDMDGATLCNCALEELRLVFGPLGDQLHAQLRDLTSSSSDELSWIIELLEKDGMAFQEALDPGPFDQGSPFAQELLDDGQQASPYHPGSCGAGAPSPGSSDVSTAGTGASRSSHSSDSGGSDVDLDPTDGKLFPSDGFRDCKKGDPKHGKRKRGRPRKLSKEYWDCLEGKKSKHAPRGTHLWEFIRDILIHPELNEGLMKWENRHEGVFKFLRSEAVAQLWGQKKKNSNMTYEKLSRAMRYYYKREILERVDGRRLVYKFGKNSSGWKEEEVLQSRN
# Summary of the method: as §1
# CRX = CRX (Homo sapiens, UniProt O43186 1-299); details: protein: recombinant; tags: N-terminal GST; dsDNA, one strand shown
# Summary of the method: as §1
# ETV1 = ETV1 (Homo sapiens, UniProt P50549 1-477); details: protein: recombinant; tags: N-terminal GST; dsDNA, one strand shown
# Summary of the method: as §1
# ERF = biological target: T6, ERF (Homo sapiens, UniProt P50548 1-548); details: protein: recombinant; tags: N-terminal GST; dsDNA, one strand shown
# T6 sequence: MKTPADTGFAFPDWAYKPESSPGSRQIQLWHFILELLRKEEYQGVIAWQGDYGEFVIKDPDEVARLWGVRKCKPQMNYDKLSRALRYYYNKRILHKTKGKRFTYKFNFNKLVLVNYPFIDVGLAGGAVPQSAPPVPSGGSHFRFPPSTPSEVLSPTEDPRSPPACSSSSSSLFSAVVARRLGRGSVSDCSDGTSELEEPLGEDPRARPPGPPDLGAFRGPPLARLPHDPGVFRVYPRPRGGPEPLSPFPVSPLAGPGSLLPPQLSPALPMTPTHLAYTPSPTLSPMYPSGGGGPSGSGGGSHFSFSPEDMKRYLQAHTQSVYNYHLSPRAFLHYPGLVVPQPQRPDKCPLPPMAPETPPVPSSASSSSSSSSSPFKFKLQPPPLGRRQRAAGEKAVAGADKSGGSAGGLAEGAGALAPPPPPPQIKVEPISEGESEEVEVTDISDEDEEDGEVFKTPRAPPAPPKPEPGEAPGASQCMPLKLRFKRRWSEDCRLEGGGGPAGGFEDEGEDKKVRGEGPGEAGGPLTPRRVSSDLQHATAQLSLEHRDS
# Summary of the method: as §1
# ETV3L = biological target: T7, ETV3L (Homo sapiens, UniProt Q6ZN32 1-361); details: protein: recombinant; tags: N-terminal GST; dsDNA, one strand shown
# T7 sequence: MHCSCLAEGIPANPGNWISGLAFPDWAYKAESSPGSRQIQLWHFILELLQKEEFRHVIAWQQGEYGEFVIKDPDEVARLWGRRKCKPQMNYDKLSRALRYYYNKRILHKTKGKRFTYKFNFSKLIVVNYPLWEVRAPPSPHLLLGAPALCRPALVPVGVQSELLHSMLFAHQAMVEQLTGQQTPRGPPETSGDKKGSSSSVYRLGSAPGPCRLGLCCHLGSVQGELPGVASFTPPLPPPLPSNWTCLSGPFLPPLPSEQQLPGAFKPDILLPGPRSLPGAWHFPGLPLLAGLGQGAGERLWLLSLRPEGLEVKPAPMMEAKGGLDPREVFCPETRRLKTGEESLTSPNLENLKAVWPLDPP
# Summary of the method: as §1
# ETS2 = biological target: T8, ETS2 (Homo sapiens, UniProt P15036 1-469); details: protein: recombinant; tags: N-terminal GST; dsDNA, one strand shown
# T8 sequence: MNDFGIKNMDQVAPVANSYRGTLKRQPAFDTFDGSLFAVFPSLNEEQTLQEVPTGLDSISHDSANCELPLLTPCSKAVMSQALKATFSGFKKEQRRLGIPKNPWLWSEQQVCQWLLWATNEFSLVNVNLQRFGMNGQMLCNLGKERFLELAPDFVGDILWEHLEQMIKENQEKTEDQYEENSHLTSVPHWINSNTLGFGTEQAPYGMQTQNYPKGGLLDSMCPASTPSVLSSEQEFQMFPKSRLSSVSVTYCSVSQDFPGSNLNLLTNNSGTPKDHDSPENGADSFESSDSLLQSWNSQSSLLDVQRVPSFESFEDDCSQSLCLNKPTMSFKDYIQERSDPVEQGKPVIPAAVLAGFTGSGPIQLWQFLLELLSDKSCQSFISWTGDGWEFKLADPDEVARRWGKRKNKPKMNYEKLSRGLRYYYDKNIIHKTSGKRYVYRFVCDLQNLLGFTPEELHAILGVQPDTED
# Summary of the method: as §1
# SPDEF = biological target: T9, SPDEF (Homo sapiens, UniProt O95238 1-335); details: protein: recombinant; tags: N-terminal GST; dsDNA, one strand shown
# T9 sequence: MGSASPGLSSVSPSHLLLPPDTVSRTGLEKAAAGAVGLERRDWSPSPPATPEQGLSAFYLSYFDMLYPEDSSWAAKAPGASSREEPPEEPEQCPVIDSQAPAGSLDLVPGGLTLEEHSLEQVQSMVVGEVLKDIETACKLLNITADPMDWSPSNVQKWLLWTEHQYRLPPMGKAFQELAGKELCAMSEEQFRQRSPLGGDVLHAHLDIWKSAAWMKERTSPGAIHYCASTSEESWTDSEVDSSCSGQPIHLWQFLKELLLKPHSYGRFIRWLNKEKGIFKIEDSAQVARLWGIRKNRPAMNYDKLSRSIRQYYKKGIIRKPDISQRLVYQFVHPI
# Summary of the method: as §1
# ETV7 = biological target: T10, ETV7 (Homo sapiens, UniProt Q9Y603 1-341); details: protein: recombinant; tags: N-terminal GST; dsDNA, one strand shown
# T10 sequence: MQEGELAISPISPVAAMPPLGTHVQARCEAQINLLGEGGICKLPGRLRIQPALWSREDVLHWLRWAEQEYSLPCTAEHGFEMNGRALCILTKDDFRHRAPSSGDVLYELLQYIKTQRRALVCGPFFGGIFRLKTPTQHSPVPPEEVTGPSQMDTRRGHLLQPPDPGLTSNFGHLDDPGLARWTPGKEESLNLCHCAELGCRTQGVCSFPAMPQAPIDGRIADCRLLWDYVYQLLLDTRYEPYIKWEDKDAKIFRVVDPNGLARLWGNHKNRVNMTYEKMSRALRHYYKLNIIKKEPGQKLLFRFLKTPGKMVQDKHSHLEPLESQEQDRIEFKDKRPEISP
# Summary of the method: as §1
# ELF5 = biological target: T11, ELF5 (Homo sapiens, UniProt Q9UKW6-2 1-255); details: protein: recombinant; tags: N-terminal GST; dsDNA, one strand shown
# T11 sequence: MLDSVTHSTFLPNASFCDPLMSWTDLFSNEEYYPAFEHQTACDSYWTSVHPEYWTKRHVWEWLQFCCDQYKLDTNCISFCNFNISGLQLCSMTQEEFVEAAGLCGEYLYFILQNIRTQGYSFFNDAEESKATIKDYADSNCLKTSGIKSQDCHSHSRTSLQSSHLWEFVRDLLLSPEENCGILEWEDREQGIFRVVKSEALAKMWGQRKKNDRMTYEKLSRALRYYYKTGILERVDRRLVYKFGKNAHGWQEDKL
# Summary of the method: as §1
# ETV3 = biological target: T12, ETV3 (Homo sapiens, UniProt P41162-2 1-143); details: protein: recombinant; tags: N-terminal GST; dsDNA, one strand shown
# T12 sequence: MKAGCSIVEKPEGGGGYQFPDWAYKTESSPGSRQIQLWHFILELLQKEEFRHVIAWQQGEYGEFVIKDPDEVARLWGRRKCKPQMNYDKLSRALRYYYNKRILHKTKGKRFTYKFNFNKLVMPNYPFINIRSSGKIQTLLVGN
# Summary of the method: as §1
# ETV6 = ETV6 (Homo sapiens, UniProt P41212 1-452); details: protein: recombinant; tags: N-terminal GST; dsDNA, one strand shown
# Summary of the method: as §1
# Sequence of HSF1 (Q00613 whole entry): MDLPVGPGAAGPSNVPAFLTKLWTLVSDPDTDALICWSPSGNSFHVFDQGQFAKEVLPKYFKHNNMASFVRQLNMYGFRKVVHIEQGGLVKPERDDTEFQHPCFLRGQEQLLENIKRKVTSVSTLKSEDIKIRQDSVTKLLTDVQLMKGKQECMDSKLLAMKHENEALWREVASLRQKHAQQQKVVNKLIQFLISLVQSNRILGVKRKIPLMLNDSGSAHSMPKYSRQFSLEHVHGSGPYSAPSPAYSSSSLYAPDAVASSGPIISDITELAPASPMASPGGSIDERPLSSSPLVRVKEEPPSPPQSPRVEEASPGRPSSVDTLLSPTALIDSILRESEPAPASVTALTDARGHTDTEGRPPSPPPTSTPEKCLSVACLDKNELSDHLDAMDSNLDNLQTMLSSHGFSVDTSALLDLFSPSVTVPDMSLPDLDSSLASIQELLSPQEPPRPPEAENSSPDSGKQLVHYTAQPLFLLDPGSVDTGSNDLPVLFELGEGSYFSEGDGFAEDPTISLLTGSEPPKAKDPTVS
# Sequence of ETV5 (P41161 whole entry): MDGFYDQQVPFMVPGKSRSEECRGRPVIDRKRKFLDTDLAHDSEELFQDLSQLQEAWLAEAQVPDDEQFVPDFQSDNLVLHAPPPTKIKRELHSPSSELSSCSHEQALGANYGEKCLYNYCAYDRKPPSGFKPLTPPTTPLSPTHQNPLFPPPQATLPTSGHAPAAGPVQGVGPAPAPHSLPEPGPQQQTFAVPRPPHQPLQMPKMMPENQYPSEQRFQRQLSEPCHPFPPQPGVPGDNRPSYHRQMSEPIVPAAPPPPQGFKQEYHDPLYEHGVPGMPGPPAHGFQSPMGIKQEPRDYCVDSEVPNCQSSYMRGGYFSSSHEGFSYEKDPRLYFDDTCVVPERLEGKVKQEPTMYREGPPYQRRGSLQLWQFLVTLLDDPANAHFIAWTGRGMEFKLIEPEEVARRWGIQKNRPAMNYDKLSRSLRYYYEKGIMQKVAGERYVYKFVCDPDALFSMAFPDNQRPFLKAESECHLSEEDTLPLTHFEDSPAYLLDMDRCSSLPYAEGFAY
# Sequence of ETV1 (P50549 whole entry): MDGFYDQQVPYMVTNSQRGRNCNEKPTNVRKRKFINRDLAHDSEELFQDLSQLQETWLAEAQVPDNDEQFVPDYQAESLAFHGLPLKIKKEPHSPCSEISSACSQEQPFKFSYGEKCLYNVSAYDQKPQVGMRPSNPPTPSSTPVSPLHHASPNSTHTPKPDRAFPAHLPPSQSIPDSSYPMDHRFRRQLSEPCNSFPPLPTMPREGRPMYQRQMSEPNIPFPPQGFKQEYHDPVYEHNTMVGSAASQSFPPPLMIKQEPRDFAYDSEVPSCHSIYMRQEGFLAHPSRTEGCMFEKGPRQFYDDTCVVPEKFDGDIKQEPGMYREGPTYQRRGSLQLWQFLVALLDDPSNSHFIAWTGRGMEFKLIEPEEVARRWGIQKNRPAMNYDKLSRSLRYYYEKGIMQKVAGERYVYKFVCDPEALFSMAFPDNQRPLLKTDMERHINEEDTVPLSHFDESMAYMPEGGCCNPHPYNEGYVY
# Sequence of ETV6 (P41212 whole entry): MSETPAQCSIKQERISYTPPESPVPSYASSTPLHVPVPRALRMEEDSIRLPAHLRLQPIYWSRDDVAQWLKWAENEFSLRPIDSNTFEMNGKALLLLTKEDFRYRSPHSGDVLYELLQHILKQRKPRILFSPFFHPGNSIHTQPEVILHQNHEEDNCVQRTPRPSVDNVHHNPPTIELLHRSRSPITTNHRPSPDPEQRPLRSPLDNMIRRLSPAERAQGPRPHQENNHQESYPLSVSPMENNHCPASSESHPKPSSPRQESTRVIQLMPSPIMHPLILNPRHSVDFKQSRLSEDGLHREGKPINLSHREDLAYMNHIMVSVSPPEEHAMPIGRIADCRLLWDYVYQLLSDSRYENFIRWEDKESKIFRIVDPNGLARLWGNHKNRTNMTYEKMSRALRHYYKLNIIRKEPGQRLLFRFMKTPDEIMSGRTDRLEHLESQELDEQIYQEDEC
# Sequence of ELF4 (Q99607 whole entry): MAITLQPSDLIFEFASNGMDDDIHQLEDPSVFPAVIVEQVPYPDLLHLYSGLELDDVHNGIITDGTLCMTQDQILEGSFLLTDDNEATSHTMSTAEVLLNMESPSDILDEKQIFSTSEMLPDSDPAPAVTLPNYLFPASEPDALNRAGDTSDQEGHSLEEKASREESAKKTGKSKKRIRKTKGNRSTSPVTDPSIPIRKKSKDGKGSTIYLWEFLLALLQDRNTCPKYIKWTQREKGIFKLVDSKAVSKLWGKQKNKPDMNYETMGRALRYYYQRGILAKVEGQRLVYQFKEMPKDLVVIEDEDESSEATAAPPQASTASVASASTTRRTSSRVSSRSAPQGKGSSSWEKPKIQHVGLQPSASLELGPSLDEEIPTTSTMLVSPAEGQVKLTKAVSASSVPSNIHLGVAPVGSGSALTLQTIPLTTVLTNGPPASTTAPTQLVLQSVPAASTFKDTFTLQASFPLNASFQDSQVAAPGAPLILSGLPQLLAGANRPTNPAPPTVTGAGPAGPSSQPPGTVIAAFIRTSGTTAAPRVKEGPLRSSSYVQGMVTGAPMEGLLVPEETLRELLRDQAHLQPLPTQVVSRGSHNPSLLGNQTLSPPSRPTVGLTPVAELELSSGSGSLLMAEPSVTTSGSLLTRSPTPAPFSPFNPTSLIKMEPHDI
# Sequence of CRX (O43186 whole entry): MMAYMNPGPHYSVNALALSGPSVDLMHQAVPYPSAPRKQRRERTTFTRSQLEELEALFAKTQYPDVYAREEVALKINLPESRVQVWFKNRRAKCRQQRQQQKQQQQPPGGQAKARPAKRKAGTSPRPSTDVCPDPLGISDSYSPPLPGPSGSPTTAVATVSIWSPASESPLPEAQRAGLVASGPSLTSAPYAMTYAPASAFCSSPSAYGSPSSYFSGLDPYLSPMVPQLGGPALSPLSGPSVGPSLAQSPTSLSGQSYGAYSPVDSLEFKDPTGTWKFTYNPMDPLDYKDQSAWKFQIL
sequence,measurement,setting,value
CCGCAT,binding signal,FEV,"1.49 fold enrichment (6-mer frequency, TF over GST control)"
same,binding signal,ETV5,"1.65 fold enrichment (6-mer frequency, TF over GST control)"
same,binding signal,HSF1,"1.13 fold enrichment (6-mer frequency, TF over GST control)"
same,binding signal,SPIC,"1.53 fold enrichment (6-mer frequency, TF over GST control)"
same,binding signal,ELF4,"1.62 fold enrichment (6-mer frequency, TF over GST control)"
same,binding signal,ELK4,"1.31 fold enrichment (6-mer frequency, TF over GST control)"
same,binding signal,ETV2,"1.52 fold enrichment (6-mer frequency, TF over GST control)"
same,binding signal,ELF3,"1.95 fold enrichment (6-mer frequency, TF over GST control)"
same,binding signal,CRX,"1.19 fold enrichment (6-mer frequency, TF over GST control)"
same,binding signal,ETV1,"1.59 fold enrichment (6-mer frequency, TF over GST control)"
same,binding signal,ERF,"1.46 fold enrichment (6-mer frequency, TF over GST control)"
same,binding signal,ETV3L,"1.6 fold enrichment (6-mer frequency, TF over GST control)"
same,binding signal,ETS2,"1.56 fold enrichment (6-mer frequency, TF over GST control)"
same,binding signal,SPDEF,"1.64 fold enrichment (6-mer frequency, TF over GST control)"
same,binding signal,ETV7,"1.44 fold enrichment (6-mer frequency, TF over GST control)"
same,binding signal,ELF5,"1.75 fold enrichment (6-mer frequency, TF over GST control)"
same,binding signal,ETV3,"1.57 fold enrichment (6-mer frequency, TF over GST control)"
same,binding signal,ETV6,"1.59 fold enrichment (6-mer frequency, TF over GST control)"
